# Screening data: PubChem BioAssay, several laboratories
# S1P3 antag = blocks the human S1P3 receptor; inhibition, % at 4.98 µM; Q99500; CHO S1P3 NFAT-BLA reporter, FRET fluorescence, antagonist mode; actives 0.27% (n = 170,000);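 active means inhibition above the plate cutoff, the mean inhibition of test wells on that plate plus 3 SD, cut at about 28% in these data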;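 further: cells challenged with S1P at its EC80 of 0.8 µM; blue over green emission ratio from cleaved BLA substrate after 4 h stimulation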
# Target sequence (Q99500 whole entry, looked up): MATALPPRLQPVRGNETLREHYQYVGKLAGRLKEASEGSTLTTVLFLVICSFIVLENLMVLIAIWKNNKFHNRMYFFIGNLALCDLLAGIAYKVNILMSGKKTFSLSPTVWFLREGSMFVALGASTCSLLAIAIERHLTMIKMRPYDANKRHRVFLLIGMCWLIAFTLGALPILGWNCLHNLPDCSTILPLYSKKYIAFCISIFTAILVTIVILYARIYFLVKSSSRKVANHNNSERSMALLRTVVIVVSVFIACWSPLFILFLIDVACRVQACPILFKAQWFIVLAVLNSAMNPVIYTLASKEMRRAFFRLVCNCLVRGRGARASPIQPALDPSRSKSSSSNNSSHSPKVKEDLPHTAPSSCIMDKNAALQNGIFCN
# Hsp70 activator = Hsp70 transcriptional activation, primary screen; HeLa Hsp70 promoter luciferase reporter, luminescence; scaled: vehicle 0, proteasome-inhibitor control 100%; activation, % at 10 µM; actives 0.04% (n = 200,000); AID 1203;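 active means activation above the mean across all tested compounds plus 3 SD, cutoff set per campaign, cut at about 5.5% in these data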
# S1P4 ag = human S1P4 receptor agonism | activation, % at 4.98 µM | O95977 | S1P4-expressing cell line, agonist reporter assay | actives 0.35% (n = 220,000) | AID 1509; in the data active means activation above about 11%
# Insulin prom up = MIN6 insulin promoter up-regulation; MIN6 insulin promoter-GFP reporter, high-content imaging; hits give high values; z-score at 5 µM; actives 0.3% (n = 190,000);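 active means z-score above 3 at 5 µM with at least 500 cells counted in the well; inconclusive means wells under 500 cells, flagged as cytotoxic or low count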
# INS promoter inh = TRM-6 insulin promoter activity inhibition. inhibition, % at 2 µM. TRM-6 cells (human fetal islet line), insulin promoter-eGFP reporter, imaging; reporter expression induced with tamoxifen. actives 0.9% (n = 130,000);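 active means inhibition above the mean plus 3 SD, with well images judged a real hit on visual review, cut at about 60% in these data, passing the limit was not always enough; inconclusive means inhibition over the cutoff but images rejected on review; inactive means inhibition not above the cutoff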
# S1P4 antag = blocks the human S1P4 receptor | actives 0.26% (n = 220,000) | O95977 | S1P4-expressing cells, antagonist mode, reporter read-out | inhibition, % at 4.98 µM; in the data active means inhibition above about 29%
# S1P4 agonist cf = human S1P4 agonism, confirmation. shares compounds with S1P4 ag. S1P4 agonist cell-based reporter assay. activation, % at 4.98 µM. actives 7% (n = 740); in the data active means activation above about 12%
# S1P1 ag = human S1P1 agonism as S1P4 agonist counter-screen | shares compounds with S1P4 ag | S1P1 agonist cell-based assay, activation | activation, % at 4.98 µM | actives 4% (n = 740) | AID 1563; in the data active means activation above about 21%
# Numbers stand for hits; n = inactive; u = inconclusive; x = not tested or not shown. The list is not random: actives were taken first. Their share in the collection is about 1.5%.
SMILES,S1P3 antag,Hsp70 activator,S1P4 ag,Insulin prom up,INS promoter inh,S1P4 antag,S1P4 agonist cf,S1P1 ag
COC(=O)CCCNc1ncccc1[N+](=O)[O-],n,n,48.0,n,n,n,n,n
CCC(C)NC(=O)c1cnc2n(c1=O)CCS2 (stereo not given),n,n,25,n,n,n,n,n
COc1ccc2[nH]c(=O)c(C(c3nnnn3C3CCCC3)N3CCN(Cc4ccc5c(c4)OCO5)CC3)cc2c1 (stereo not given),x,n,n,n,n,n,x,x
O=C(CNC1CCN(Cc2ccccc2)CC1)Nc1ccc(S(=O)(=O)N2CCCCC2)cc1,n,x,n,n,x,n,x,x
Cn1c2c(c(=O)n(C)c1=O)NC1(N2)C(=O)Nc2ccccc21 (stereo not given),n,x,n,n,x,n,x,x
Cc1ccc(S(=O)(=O)N2CC(=O)Nc3ccccc32)cc1,x,n,n,n,n,n,x,x
Cc1ccc(NC(=O)C(=O)NCC2CCCO2)cc1C (stereo not given),n,n,n,n,x,n,x,x
Cn1c(=O)oc2cc(S(=O)(=O)N3CCC(C(=O)NCCc4ccccc4)CC3)ccc21,n,x,14,n,x,n,n,n
O=C(CSc1nc2ccccc2c(=O)n1-c1ccc(F)c(Cl)c1)Nc1cccc(S(=O)(=O)N2CCOCC2)c1,n,n,29.7,n,n,n,n,n
CCOCCCn1c(=NC(=O)c2cccs2)c(C#N)cc2c(=O)n3ccccc3nc21,n,x,15,n,x,n,n,30
CC(=O)Nc1ccc(S(=O)(=O)N2CCC(=O)Nc3ccccc32)cc1,n,n,16,n,x,n,n,n
CS(=O)(=O)Nc1ccc(C(=O)N2CCN(c3ccccc3)CC2)cc1,x,n,55.8,n,n,n,n,n
NS(=O)(=O)c1ccc(NNC(=O)c2ccc(F)cc2F)cc1,n,x,n,n,x,n,x,x
C/C(=N\NC(=O)c1cccc(N/N=C(\C)c2cc(O)ccc2O)c1)c1cc(O)ccc1O,n,n,n,n,x,n,x,x
O=C(O)Cn1c(P(=O)(O)c2ccccc2)nc2ccccc21,n,n,n,n,n,n,x,x
COc1cc(/C=N/N(C)C)cc(Br)c1O,n,x,38.8,n,x,n,n,n
CN=c1scc(C)n1/N=C/c1cc(Br)c(O)c(OC)c1,n,n,n,n,x,n,x,x
O=C(COC(=O)c1ccccn1)NCc1ccccc1Cl,n,n,27,n,n,n,n,n
O=C(CCC(=O)Nc1ccc(Cl)cc1Cl)N/N=C/c1ccc([N+](=O)[O-])o1,n,n,n,n,x,n,x,x
Cc1ccccc1OCC(=O)Nc1nc2ccccc2[nH]1,n,n,21,n,x,n,n,n
C=Cn1cc[n+](CC(=O)c2ccc(C)cc2)c1,n,n,18,n,n,n,n,n
CCOC(=O)/C(C#N)=C/c1c(Oc2cccc(C)c2)nc2c(C)cccn2c1=O,n,n,n,n,n,n,x,x
O=C(O)CCS(=O)(=O)c1nc(-c2cccs2)cc(C(F)(F)F)n1,x,n,n,n,n,n,x,x
Cc1cc(=O)c2ccccc2n1Cc1ccccc1,n,n,n,n,x,n,x,x
CCN(CC)C(=O)C1CCCN(Cc2ccccc2)C1 (stereo not given),x,n,22,n,n,n,n,n
SMILES,S1P3 antag,Hsp70 activator,S1P4 ag,Insulin prom up,INS promoter inh,S1P4 antag,S1P4 agonist cf,S1P1 ag
CC(NC(=O)c1cnc2n(c1=O)CCS2)c1ccccc1 (stereo not given),n,n,n,x,n,n,x,x
Cn1c(CNc2ccc(F)cc2)nnc1SCC(=O)NNC(=O)Cc1ccccc1,n,n,15.7,n,x,n,n,n
COc1ccccc1C(=O)c1cc2ccc(O)cc2oc1=O,n,n,n,n,n,n,x,x
CCN(CC)C(=S)NC(=O)Cc1ccccc1,n,n,n,n,n,n,x,x
CCn1cc(CNC(=O)/C=C/c2cnn(C)c2)c(C)n1,n,n,35.6,n,n,n,n,n
Cc1cc(C)n2nc(C(=O)NCc3ccco3)cc2n1,n,n,n,n,x,n,x,x
Cc1ccc(-n2ncc3c(=O)n(CC(=O)OCc4ccccc4)cnc32)cc1,n,n,16.9,n,x,n,n,n
FC(F)(F)c1cccc(Cc2noc(CN3CCCC(CN4CCCC4)C3)n2)c1 (stereo not given),n,n,n,x,n,n,x,x
O=C(CSc1cccc[n+]1[O-])Nc1ccc(C(F)(F)F)cc1[N+](=O)[O-],n,n,n,n,x,n,x,x
Cc1ccc(CNC(=O)C2CC(c3ccc([N+](=O)[O-])cc3)=NO2)cc1 (stereo not given),x,n,25.4,n,n,n,n,n
CN(C(=S)NC(=O)Cc1ccccc1)c1ccccc1,n,n,13,n,n,n,n,n
NC(=S)NNC(=O)c1cc(C(F)(F)F)cc(C(F)(F)F)c1,n,x,77.3,n,x,n,n,n
NC(=O)CS(=O)(=O)c1ccc(Cl)cc1,n,n,25.0,n,x,n,n,n
CC(C)Nc1nc(Cl)nc(NNC(=O)C(C)Oc2ccccc2)n1 (stereo not given),x,n,n,n,x,n,x,x
Cc1ccc(CCNC(=O)c2nnn(-c3cc(C)cc(C)c3)c2N)cc1,n,n,11.0,n,x,n,n,n
CN1CCN(c2ccc(Cl)cc2NC(=O)/C=C/c2cccc(F)c2)CC1,n,n,n,n,x,n,x,x
COc1ccc(N2CCN(C(=O)NCc3ccc(OC)c(Cl)c3)CC2)cc1,n,n,16,n,x,n,n,n
C/C(=N\NC(=O)CC#N)c1cc2ccc(O)cc2oc1=O,n,n,57,n,n,n,n,n
Cn1c(SCc2ccccc2)nnc1-c1ccc2c(c1)OCO2,n,n,n,n,n,n,x,x
CCCCOC(=O)Nc1ccc(C(=O)OC)cc1,n,n,n,n,x,n,x,x
COc1ccc(N2CCN(C(CNC(=O)C(=O)NCC3CCCO3)c3ccco3)CC2)cc1 (stereo not given),n,n,13,n,n,n,n,n
Cc1nc2nc3c(c(=O)n2[nH]1)CCC3,n,n,n,n,n,n,x,x
Cc1cc(Nc2c(C#N)c(N)nn2C)ccc1F,n,n,n,n,x,n,x,x
CC(C)N=c1scc(-c2ccco2)n1/N=C/c1ccc(O)c(O)c1,x,n,12,n,n,n,22,55
COc1ccc(C(=O)Nc2nc(N)n(-c3ccccc3)n2)cc1,n,n,41.7,n,n,n,n,n
CCOc1ccc(/C(O)=C/C(=O)C(=O)Nc2ccc(S(=O)(=O)NC(C)=O)cc2)cc1,n,n,12.3,n,x,n,n,n
Cc1ccc(N2C(=O)c3ccccc3C2=O)cc1C,x,n,n,n,n,n,x,x
COc1ccccc1C(=O)Nc1nc2cc3c(cc2s1)OCO3,n,x,26.7,n,x,n,n,n
